Measurements published in PubChem BioAssay AID1159580 (chemical genetic matrix, 2015).
Several values for one entry are separate records, joined by “and”; a condition that tells them apart may be missing. Equal values may be shown once. The campaign covered roughly 5,500 compounds. About 2,000 (36%) were called active. About 18% were inconclusive and are not listed. Cut-off read from the data, not from the text of the source: active = normalized growth mostly below about 0.91 (no sharp cut-off); inconclusive = no clear call, values can overlap the other calls; inactive = mostly above about 0.92. Some of the results follow.

Assay: chemical genetic growth profiling, strain panel (AID 1159580);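 note: tested at 20 µM; growth read once vehicle control cultures reached saturation at 30 °C; 1 = growth at the plate median or of vehicle wells; lower values mean less growth of the strain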
Details: S. cerevisiae deletion strains, growth OD

Measured: normalized growth

O=c1cc(-c2cc(O)c(O)c(O)c2)oc2cc(O)cc(O)c12
active: locus YAL021C, strain ccr4, hits give low values 0.901 | locus YBR023C, strain chs3, hits give low values 0.897 | locus YBR231C, strain swc5, hits give low values 0.909 | locus YDR069C, strain doa4, hits give low values 0.855
inactive: locus YAL013W, strain DEP1, hits give low values 0.997 | locus YAL026C, strain drs2, hits give low values 0.927 | locus YAL030W, strain snc1, hits give low values 1.01 | locus YBL061C, strain skt5, hits give low values 0.942 | locus YBR009C, strain hhf1, hits give low values 0.95 | locus YBR021W, strain FUR4, hits give low values 1.07 | locus YBR171W, strain sec66, hits give low values 1 | locus YBR229C, strain ROT2, hits give low values 0.988 | locus YBR279W, strain paf1, hits give low values 0.935 | locus YCL011C, strain gbp2, hits give low values 0.946 | locus YCL016C, strain dcc1, hits give low values 0.94 | locus YCL029C, strain bik1, hits give low values 0.988 | locus YCL061C, strain MRC1, hits give low values 0.942 | locus YCL069W, strain vba3, hits give low values 0.997 | locus YCR088W, strain abp1, hits give low values 0.995 | locus YDL005C, strain med2, hits give low values 1.02 | locus YDL035C, strain GPR1, hits give low values 0.992 | locus YDL040C, strain nat1, hits give low values 1.04 | locus YDL074C, strain BRE1, hits give low values 0.957 | locus YDL101C, strain DUN1, hits give low values 1.01 | locus YDL134C, strain PPH21, hits give low values 1.05 | locus YDL185W, strain tfp1, hits give low values 0.941 | locus YDL192W, strain arf1, hits give low values 0.971 | locus YDR001C, strain nth1, hits give low values 1.01 | locus YDR101C, strain arx1, hits give low values 1.01 | locus YDR137W, strain rgp1, hits give low values 0.992 | locus YDR159W, strain sac3, hits give low values 1.05 | locus YDR162C, strain NBP2, hits give low values 1.03 | locus YDR195W, strain ref2 1.05 | locus YDR297W, strain sur2, hits give low values 0.971 | locus YDR318W, strain mcm21, hits give low values 0.995 | locus YDR334W, strain swr1, hits give low values 0.978 | locus YDR335W, strain msn5, hits give low values 0.986 | locus YDR388W, hits give low values 0.996 | locus YDR392W, strain spt3, hits give low values 0.893 | locus YDR502C, strain sam2, hits give low values 0.984 | locus YEL003W, strain gim4, hits give low values 0.957 | locus YEL037C, strain rad23, hits give low values 0.979 | locus YEL061C, strain CIN8 (second series), hits give low values 1 | locus YEL061C, strain CIN8, hits give low values 1 | locus YER015W, strain faa2, hits give low values 0.984 | locus YER016W, strain bim1, hits give low values 1 | locus YER110C, hits give low values 0.996 | locus YER111C, strain swi4, hits give low values 0.965 | locus YER155C, strain BEM2 (second series), hits give low values 0.938 | locus YER155C, strain BEM2, hits give low values 1.03 | locus YER167W, strain BCK2, hits give low values 1.01 | locus YFR010W, strain ubp6, hits give low values 0.942 | locus YGL078C, strain dbp3, hits give low values 0.979 | locus YGL086W, strain mad1, hits give low values 1.01 | locus YGL167C, strain pmr1, hits give low values 0.988 | locus YGL173C, strain kem1, hits give low values 0.967 | locus YGL227W, strain vid30, hits give low values 1.01 | locus YGL240W, strain doc1, hits give low values 1.02 | locus YGL248W, strain PDE1, hits give low values 1.01 | locus YGL253W, strain hxk2, hits give low values 0.948 | locus YGR135W, strain pre9, hits give low values 0.96 | locus YGR252W, strain gcn5, hits give low values 1 | locus YHR013C, strain ard1, hits give low values 0.904 | locus YHR027C, strain rpn1, hits give low values 0.978 | locus YHR030C, strain SLT2, hits give low values 0.989 and 1.07 | locus YHR079C, strain IRE1 (second series), hits give low values 1.02 | locus YHR079C, strain IRE1, hits give low values 1.06 | locus YHR094C, strain hxt1, hits give low values 1.02 | locus YHR129C, strain ARP1, hits give low values 0.986 | locus YHR142W, strain chs7, hits give low values 0.911 | locus YHR200W, strain rpn10, hits give low values 0.97 | locus YIL066C, strain RNR3, hits give low values 0.989 | locus YIL073C, strain SPO22, hits give low values 0.964 | locus YIL125W, strain kgd1, hits give low values 0.985 | locus YIR030C, strain dcg1, hits give low values 1 | locus YJL092W, strain hpr5, hits give low values 0.996 | locus YJL095W, strain BCK1 (second series), hits give low values 0.95 | locus YJL095W, strain BCK1, hits give low values 0.973 and 1.01 | locus YJL115W, strain asf1, hits give low values 1.01 | locus YJL129C, strain trk1, hits give low values 0.991 | locus YJL134W, strain LCB3, hits give low values 0.994 | locus YJL154C, strain vps35, hits give low values 1.02 | locus YJL164C, strain tpk1, hits give low values 0.954 | locus YJL166W, strain qcr8, hits give low values 0.957 | locus YJL168C, strain set2, hits give low values 0.998 | locus YJL187C, strain SWE1 (second series), hits give low values 0.974 | locus YJL187C, strain SWE1, hits give low values 0.986 | locus YJR043C, strain POL32, hits give low values 1 | locus YJR066W, strain TOR1, hits give low values 0.981
